RecA intein inh: Mtb RecA intein splicing inhibition; P9WHJ3; cell-free RecA intein splicing, fluorescence; inhibition, % (test concentration not listed); 290,000 compounds, 0.75% hits; AID 2221; in the data active = inhibition above about 30%
Target sequence (P9WHJ3 whole entry, looked up): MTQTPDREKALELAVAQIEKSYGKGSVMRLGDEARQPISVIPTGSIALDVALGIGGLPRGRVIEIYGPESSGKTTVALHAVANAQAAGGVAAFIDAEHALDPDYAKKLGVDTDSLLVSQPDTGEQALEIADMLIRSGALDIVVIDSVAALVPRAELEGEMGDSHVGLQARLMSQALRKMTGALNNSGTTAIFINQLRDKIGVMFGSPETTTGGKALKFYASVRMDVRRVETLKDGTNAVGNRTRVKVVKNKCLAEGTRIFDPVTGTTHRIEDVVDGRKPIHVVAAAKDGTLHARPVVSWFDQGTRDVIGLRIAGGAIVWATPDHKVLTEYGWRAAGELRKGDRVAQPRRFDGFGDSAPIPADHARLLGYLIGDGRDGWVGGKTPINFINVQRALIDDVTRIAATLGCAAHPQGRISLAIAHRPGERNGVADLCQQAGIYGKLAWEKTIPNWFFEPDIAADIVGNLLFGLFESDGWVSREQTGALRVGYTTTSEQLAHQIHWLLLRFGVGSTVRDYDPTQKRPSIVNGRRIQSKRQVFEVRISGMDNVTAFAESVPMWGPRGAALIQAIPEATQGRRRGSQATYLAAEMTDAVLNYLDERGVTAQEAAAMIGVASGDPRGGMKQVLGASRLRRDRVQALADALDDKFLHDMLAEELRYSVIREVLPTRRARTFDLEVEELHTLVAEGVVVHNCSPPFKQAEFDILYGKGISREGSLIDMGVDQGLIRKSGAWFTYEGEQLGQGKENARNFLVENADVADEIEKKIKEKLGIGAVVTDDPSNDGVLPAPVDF
CCHFV vOTU inh: blocks the CCHF virus ovarian tumor domain protease | CCHFV vOTU protease, Pep-AMC fluorescence | inhibition, % at 11.5 µM | 370,000 compounds, 0.55% hits
GDH-TPI counter-1: counter-screen for M. tuberculosis FBA inhibitors: GDH-TPI coupled enzymes; GDH-TPI coupled enzyme counterscreen, NADH absorbance; inhibition, % at 4.8 µM; 360,000 compounds, 1.2% hits
FBA Mtb inh: inhibitors of M. tuberculosis fructose-bisphosphate aldolase. 360,000 compounds, 2.3% hits. AID 588726. P9WQA3. purified M. tuberculosis FBA, fluorescence read-out. inhibition, % at 1 µM; in the data active = inhibition above about 27%
Mtb FBA confirm: confirmation of M. tuberculosis fructose-bisphosphate aldolase inhibitors; inhibition, % at 1 µM; shares compounds with FBA Mtb inh; AID 651616; purified M. tuberculosis FBA, fluorescence read-out; 5,600 compounds, 78% hits; in the data active = inhibition above about 27%
GDH-TPI counter-2: counter-screen for M. tuberculosis FBA inhibitors: GDH-TPI coupled enzyme inhibition | AID 652141 | GDH-TPI coupled enzyme counterscreen, fluorescence | inhibition, % at 1 µM | 5,600 compounds, 81% hits | shares compounds with FBA Mtb inh; in the data active = inhibition above about 10%
GDH-TPI DR: GDH-TPI dose response counter-screen for Mtb FBA. GDH-TPI coupled enzyme assay, fluorescence, artifact counterscreen. shares compounds with FBA Mtb inh. AID 652145. 170 compounds, 79% hits. IC50, µM; call rule not given here
Each line names hits and unclear results; the compound was inactive in the other large screens (follow-up assays come after a bar, where shown). Only some compounds are listed: those with a hit (about 4.2% of all), similar ones and a draw of the others. Rule as the data show it, unless noted: active = inhibition above about 30%; inactive = the rest.

Cc1nn(CC(C)C)c(Cl)c1C(=O)N(C)CC(=O)Nc1c(Cl)cccc1Cl	none
CSc1nc(C)c2cc(C)oc2n1	none
CCc1ccc([C@@H]2CC=C(C(=O)O)[C@H](c3ccc(F)cc3)N2S(=O)(=O)c2ccc(C)cc2)cc1	none (no result: RecA intein inh)
Nc1nnc(/C=C/c2ccccc2Cl)s1	FBA Mtb inh 28 | Mtb FBA confirm inactive | GDH-TPI counter-2 inactive | GDH-TPI DR 3.9
CCn1cc(C(=O)NC(C)C)c(=O)c2cc(F)c(N3CCN(C(=O)c4ccco4)CC3)cc21	FBA Mtb inh 54.8 | Mtb FBA confirm 99.6 | GDH-TPI counter-2 69.7
COc1c2ccoc2c(OC[C@@H](O)C(C)(C)O)c2oc(=O)ccc12	none
CCCC1NC(C(=O)O)Cc2c1[nH]c1ccccc21 (stereo not given)	FBA Mtb inh 28.8 | Mtb FBA confirm 36.3 | GDH-TPI counter-2 35.1
COC(=O)c1scc2c(=O)cc(C(F)(F)F)[nH]c12	FBA Mtb inh 29 | GDH-TPI counter-2 active
Cc1cc(=O)oc2c(C)c(OCC(=O)N3CCN(C(=O)C4COc5ccccc5O4)CC3)ccc12 (stereo not given)	FBA Mtb inh 32.2 | Mtb FBA confirm 135.8 | GDH-TPI counter-2 118.2
CCC(=O)N/C(N)=N/c1nc(C)c2cc(OC)ccc2n1	FBA Mtb inh 40 | Mtb FBA confirm active | GDH-TPI counter-2 active
O=C(NCc1ccccc1)C(c1ccco1)N1CCN(c2ccccc2F)CC1 (stereo not given)	none (no result: RecA intein inh, GDH-TPI counter-1, FBA Mtb inh)
CSc1ccc(CN2CCC2(C)C(=O)NCc2cccc(C(F)(F)F)c2)cc1 (stereo not given)	none (no result: RecA intein inh)
CCOc1cc(S(=O)(=O)NC2CC2)c(OCC)cc1-n1cnnn1	FBA Mtb inh 34 | Mtb FBA confirm 184 | GDH-TPI counter-2 159
Cc1ccc(S(=O)(=O)N2C(c3ccc(Cl)c(Cl)c3)CC=C(C(=O)O)C2c2cccc(Cl)c2)cc1 (stereo not given)	none (no result: RecA intein inh, GDH-TPI counter-1, FBA Mtb inh)
COc1ccc(CN2C(=O)CCC2(C)c2nnnn2-c2ccc3c(c2)OCCO3)cc1 (stereo not given)	none (no result: RecA intein inh, GDH-TPI counter-1, FBA Mtb inh)
CCCNC(=O)C1(CC2CC(c3ccccc3)=NO2)CCN(C(=O)c2cc(OCC)c(OCC)c(OCC)c2)CC1 (stereo not given)	FBA Mtb inh 29.0 | Mtb FBA confirm 169.3 | GDH-TPI counter-2 128.1
COc1ccc(NC(=O)C2(C)CCN2Cc2csc3ccccc23)cc1OC (stereo not given)	none (no result: RecA intein inh)
Nc1c(C(=O)NCCc2ccccc2)sc2nc(N3CCOCC3)c3c(c12)CCCC3	FBA Mtb inh 82 | Mtb FBA confirm inactive | GDH-TPI counter-2 14
CCCCn1nc2cc(C(=O)NCc3ccccc3OC)ccc2c1OCC	none
CCN(CC)c1nc2cc(OC)ccc2cc1C#N	FBA Mtb inh 32 | Mtb FBA confirm 50 | GDH-TPI counter-2 35
c1ccc2c(CN3CCSCC3)cccc2c1	none
N=c1c(C(=O)NC2CCCC2)cc2c(=O)n3ccccc3nc2n1C1CCCCC1	FBA Mtb inh 64 | Mtb FBA confirm 49 | GDH-TPI counter-2 41
COc1cc2cc(CN(Cc3nnnn3Cc3ccco3)C3CCCCC3)c(=O)[nH]c2cc1OC	FBA Mtb inh 40 | Mtb FBA confirm 63 | GDH-TPI counter-2 53
Cc1ccccc1CNC(=O)C1CCCN(c2nnc(C)c3c(C)n(-c4ccccc4)nc23)C1 (stereo not given)	FBA Mtb inh 28 | Mtb FBA confirm 111 | GDH-TPI counter-2 105
COc1ccccc1C1=NC(c2ccccc2)CN1c1ccccc1 (stereo not given)	FBA Mtb inh 102 | Mtb FBA confirm 89 | GDH-TPI counter-2 63
COc1ccc(NC(=O)C2Cc3c(-c4ccc5c(c4)OCO5)ccnc3O2)cc1OC (stereo not given)	FBA Mtb inh 48 (no result: RecA intein inh) | Mtb FBA confirm 27 | GDH-TPI counter-2 19
Cc1[nH][nH]c(=O)c1C(c1ccc(-c2ccc(C(=O)O)cc2)o1)c1c(C)[nH][nH]c1=O	none (no result: RecA intein inh)
Cc1cccc(C(=O)OCC(=O)c2ccc(CC(=O)N3CCOCC3)s2)c1C	none (no result: RecA intein inh)
Cc1ccc(NC(=O)c2ccc(Br)o2)c([N+](=O)[O-])c1	none (no result: RecA intein inh)
CCCN(CCC)CCCNC(=O)c1cc2c(=O)[nH]c3ccccc3c2s1	FBA Mtb inh 70 | Mtb FBA confirm active | GDH-TPI counter-2 194
CNC(=O)c1cc(S(=O)(=O)Nc2ccc3c(c2)OCO3)ccc1C	none
CC(C)c1nnc(NC(=O)c2cccc(NC(=O)C(F)(F)F)c2)s1	none
Cc1cc(NS(=O)(=O)c2ccc(NC(=O)COc3ccccc3Cl)cc2)no1	none
CS(=O)(=O)c1ccc(S(=O)(=O)N2CCC(CO)(CCCc3ccccc3)CC2)cc1	none
CCC(C)C(=O)Nc1nnc(-c2cccs2)s1 (stereo not given)	FBA Mtb inh 32 (no result: RecA intein inh) | Mtb FBA confirm 51 | GDH-TPI counter-2 47
C=CCNC(=O)c1cc2c(=O)n3cccc(C)c3nc2s1	FBA Mtb inh 93 | Mtb FBA confirm 165 | GDH-TPI counter-2 133
COc1ccc(S[C@]2(C(=O)NC3CC3)CC(=O)N[C@@H]2c2ccc(OC)cc2)cc1	none (no result: RecA intein inh, GDH-TPI counter-1, FBA Mtb inh)
Cc1ccc(-c2nc3c(=O)n(C)c4ccccc4c3o2)cc1	FBA Mtb inh 35 | Mtb FBA confirm inactive | GDH-TPI counter-2 inactive
CC(C)CC(C(=O)Oc1ccc2c3c(c(=O)oc2c1)CCC3)N1C(=O)c2ccccc2C1=O (stereo not given)	FBA Mtb inh 31.1 | Mtb FBA confirm inactive | GDH-TPI counter-2 inactive | GDH-TPI DR 5.55
C[n+]1cccc(C(=O)N/N=C/c2ccc3c(c2)OCO3)c1	none (no result: RecA intein inh)
CCCCC(SCC(=O)Nc1ccccc1)C(=O)O (stereo not given)	FBA Mtb inh 67 | Mtb FBA confirm 186 | GDH-TPI counter-2 160
CN(C(=O)c1ccc(C#N)cc1)c1nnc(-c2ccccn2)s1	none
COc1ccc2nc(/N=C(\N)NC(=O)C(C)(C)C)nc(C)c2c1	FBA Mtb inh 46 | Mtb FBA confirm inactive | GDH-TPI counter-2 inactive | GDH-TPI DR 3.6
O=C1c2ccccc2[C@@H]2C[C@@H](O)[C@H](Nc3cccc(C(F)(F)F)c3)CCN12	none (no result: RecA intein inh)
C=C(CO)C1Cc2cc(C(C)=O)ccc2O1 (stereo not given)	none (no result: RecA intein inh)
COc1cc(/C=C2\SC(N)=NC2=O)ccc1OCC(=O)Nc1ccc(C)cc1	none
CCN1CCN(CC(O)COc2ccc3c(C)cc(=O)oc3c2)CC1 (stereo not given)	FBA Mtb inh 53 | Mtb FBA confirm active | GDH-TPI counter-2 active
O=C(c1coc(=O)c(Br)c1)N1CCOCC1	FBA Mtb inh 98 | Mtb FBA confirm inactive | GDH-TPI counter-2 inactive
Cc1ccc[n+](CC(=O)Nc2nc3ccccc3s2)c1	none
Cc1ccc(OCCC(=O)OC(C)C(=O)Nc2ccc(Cl)cn2)cc1 (stereo not given)	none

Bioassay records deposited in PubChem BioAssay by several laboratories.
